Results taken from PubChem BioAssay AID602342 (Broad Institute, 2012).
The campaign covered roughly 340,000 compounds. About 1,000 (0.29%) were called active.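 Rule for the calls: active = mean replicate activation score at least 90 and every replicate individually at or above 90; inconclusive = only one of the two criteria met; inactive = neither criterion met.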 For the sample, actives were picked, then their nearest neighbours and some compounds at random.

Test: miR-122 Renilla sensor signal increase in Huh7, primary screen, miR-122 inhibitor project, cell-based, single point, plate reader (AID 602342);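 note: higher luciferase means less miR-122 activity so hits act as miR-122 inhibitors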
Conditions: Huh7 miR-122 Renilla luciferase sensor, 48 h, stronger effect = higher value, neutral wells = 0, positive control = 100; at 16.7 µM unless noted

Activation (reporter increase), active:
Cc1ccc(C(=O)Nc2ccccc2-c2ccccc2)cc1S(=O)(=O)Nc1ccccc1 94% [at 12.5 µM]
COc1ccc(C(=O)Nc2ccccc2C(=O)N/N=C/c2ccccc2OC)cc1 115% [at 12.5 µM]
O=C1c2ccccc2C2=Nc3ccccc3SC(c3ccccc3F)C12 (stereo not drawn) 162% [at 12.5 µM]
COc1ccc(S(=O)(=O)Nc2ccc(F)cc2)c(C)c1C 231% [at 12.5 µM]
COc1ccc(NS(=O)(=O)c2ccc(NC(=S)NC(=O)CC(C)C)cc2)cc1 161% [at 12.5 µM]
COc1ccc(F)cc1S(=O)(=O)Nc1ccc2c(c1)OCO2 99.7% [at 12.5 µM]
CCc1ccc(-c2cc(C)no2)cc1S(=O)(=O)NCCc1ccc(S(N)(=O)=O)cc1 124% [at 12.5 µM]
CCOC(=O)c1c(C)[nH]c(C)c1S(=O)(=O)NCCCc1ccco1 128% [at 12.5 µM]
O=C(/C=C(O)/C=C/c1ccc(O)cc1)/C=C/c1ccc(O)cc1 140% [at 12.5 µM]

Activation (reporter increase), inactive:
COc1ccc(OC)c(/C=N/NC(=O)c2ccc[n+](CC(=O)c3ccccc3)c2)c1 -4.06% [at 12.5 µM]
COc1ccc(N2CC(NS(=O)(=O)c3ccc4ccccc4c3)CC2=O)cc1 (stereo not drawn) -5.35% [at 12.5 µM]
COc1ccccc1CNS(=O)(=O)c1cc2c3c(c1)CCC(=O)N3CCC2 6.96% [at 12.5 µM]
O=C(Nc1cccc(S(=O)(=O)NC2=NCCC2)c1)c1ccc(F)cc1F 0.138% [at 12.5 µM]
CS(=O)(=O)N1[C@H](C(=O)NCc2ccncc2)[C@@H](CO)[C@@H]2Cn3c(ccc(C4=CCCCC4)c3=O)[C@@H]21 1.3%
OC[C@@H]1[C@H](c2ccc(C#CC3CC3)cc2)[C@@H]2CN(CCC(F)(F)F)CCCCN12 12.9%
CCN(C[C@@H]1[C@H](c2ccccc2)[C@@H](CO)N1CC1CC1)C(=O)c1ccccn1 -7.14%
O=C(NC1CCCC1)[C@@H]1[C@@H](CO)[C@@H]2Cn3c(ccc(-c4ccc(F)cc4)c3=O)[C@H]1N2Cc1cocn1 1.2%
CO[C@H]1CN(C)C(=O)c2ccc(NS(=O)(=O)c3ccccc3C)cc2OC[C@H](C)NC[C@H]1C 6.89%
COc1ccc(NC(=O)N(C)C[C@H]2Oc3ccc(NS(=O)(=O)c4ccc(C)cc4)cc3C(=O)N([C@@H](C)CO)C[C@H]2C)cc1 3.8%
CCS(=O)(=O)c1ccc(O)c(NC(=O)COc2ccc(Cl)cc2)c1 2.08% [at 12.5 µM]
COc1ccccc1C(=O)Nc1ccccc1C(=O)Nc1ccccc1 1.44% [at 12.5 µM]
Cc1cc(C(=O)CCC(=O)NNC(=O)c2ccccc2O)c(C)s1 -0.772% [at 12.5 µM]
COc1ccc(/C=C/C(=O)c2c(O)cc(OC)cc2OC)cc1 2.04% [at 12.5 µM]
Cc1noc(C)c1NC(=O)N(C)C[C@H]1OCCCC[C@H](C)Oc2ccc(NC(=O)Nc3ccccc3)cc2C(=O)N([C@H](C)CO)C[C@@H]1C -0.276%
CC(=O)NS(=O)(=O)c1ccc(NC(=S)NC(=O)C(C)(C)C)cc1 -3.58% [at 12.5 µM]
Cc1cc(-c2ccc(C)c(S(=O)(=O)NCCCN(Cc3ccccc3)C(C)C)c2)on1 46.4% [at 12.5 µM]
C[C@H]1CCCCO[C@@H](CN(C)C(=O)Nc2cccc3ccccc23)[C@@H](C)CN([C@@H](C)CO)C(=O)c2cc(NS(=O)(=O)c3cn(C)cn3)ccc2O1 -0.833%
C[C@@H]1CN([C@@H](C)CO)C(=O)Cc2cc(NC(=O)Nc3ccc(F)cc3)ccc2O[C@@H]1CN(C)C -1.94%
C[C@H](CO)N1C[C@H](C)[C@H](CN(C)C(=O)NC2CCCCC2)OCCCC[C@H](C)Oc2ccc(NC(=O)Nc3ccc4c(c3)OCO4)cc2C1=O -2.47%
COc1ccc(S(=O)(=O)Nc2ccc3c(c2)C(=O)N([C@@H](C)CO)C[C@@H](C)[C@H](CN(C)C(=O)CCC(F)(F)F)OCCCC[C@H](C)O3)cc1 -1.47%
Cn1cnc([N+](=O)[O-])c1Nc1ccccc1O 2.42% [at 12.5 µM]
COc1ccc(OCC(=O)NCCc2ccc(S(N)(=O)=O)cc2)cc1 -15.2% [at 12.5 µM]
C[C@@H]1CCCCO[C@@H](CN(C)S(=O)(=O)c2cn(C)cn2)[C@@H](C)CN([C@@H](C)CO)C(=O)c2cc(NC(=O)Nc3ccc(C(F)(F)F)cc3)ccc2O1 -9.96%
Cc1noc(C)c1S(=O)(=O)NCCc1ccc(S(N)(=O)=O)cc1 -7.32% [at 12.5 µM]
CCOc1ccccc1CNS(=O)(=O)c1cc(-c2cc(C)no2)ccc1C 54.4% [at 12.5 µM]
Cc1ccc(C(=O)Oc2ccc(C(=S)N3CCOCC3)cc2)cc1 -1.88% [at 12.5 µM]
N#CCCN(C(=O)Nc1ccc(Cl)c(Cl)c1)C1CCCCC1 -4.25% [at 12.5 µM]
O=C(N[C@@H]1CC[C@H](CCn2cc(C3CC3)nn2)O[C@H]1CO)c1cccnc1 -7.57%
C[C@@H]1CCCCO[C@H](CN(C)Cc2ccccc2)[C@H](C)CN([C@H](C)CO)C(=O)c2cc(NS(=O)(=O)c3ccc(Cl)cc3)ccc2O1 -12.3%
COc1ccc(NS(=O)(=O)c2ccc(NC(=O)c3ccc(N(C)S(C)(=O)=O)cc3)cc2)cc1 3.93% [at 12.5 µM]
COc1cc(OC)c(C(=O)Nc2ccccc2-c2ccccc2)cc1OC 9.15% [at 12.5 µM]
COc1ccc(CN(C)C[C@H]2Oc3c(NS(=O)(=O)c4ccccc4)cccc3C(=O)N([C@@H](C)CO)C[C@H]2C)cc1 4.79%
CCCNC(=O)N1C[C@@H](O)COC[C@@H]2O[C@@H](CC(=O)O)CC[C@H]21 0.047%
